# Source: PubChem
# Compounds with a hit are over-represented: about 21% of the library has one in this group of screens.
# Sm TGR block – S. mansoni TGR enzyme inhibition; purified TGR, DTNB reduction, TNB absorbance 405 nm; Potency, µM (highest dose often 114 µM), inactives show at the top dose activity change, negative = inhibition, usual class: inhibitors; hit rate 3% among 360,000; AID 485364; also: potency is read from the fitted curve at half-maximal effect; % is scaled to controls: 0 for no effect and ±100 for the full control effect; nearly all actives have a fitted effect of over 60% in size
#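 Kinetic colorimetric format: TGR-catalysed, NADPH-driven DTNB reduction monitored via TNB absorbance. Enzyme dispensed at 20 nM; compound exposure 15 min at room temperature before reaction start.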
# Pf growth 96h – P. falciparum growth inhibition at 96 hours; P. falciparum luciferase reporter growth, 96 h; Potency, µM (highest dose often 28.7 µM), without a hit: top-dose activity change, negative = inhibition, actives largely listed as inhibitors; hit rate 6.9% among 320,000; AID 504834; also: potency is read from the fitted curve at half-maximal effect; % is scaled to controls: 0 for no effect and ±100 for the full control effect
#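 Cell-based qHTS: luciferase-tagged P. falciparum in erythrocytes (2% hematocrit, 0.05% parasitemia final) incubated with compounds for 96 hours, 37 C, 5% CO2; luciferase detection reagent then added and luminescence measured.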
# NS1 inh – influenza NS1 inhibition. AID 2326. hit rate 0.4% among 270,000. Potency, µM (titrated, usually from 46.1 µM), for the others: top-dose activity, positive = more growth; calls by dose curve; also: potency is read from the fitted curve at half-maximal effect; actives are rising curves; nearly all actives have a fitted effect of over 50% in size
#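 A cell-based growth assay was used: compounds that relieve NS1-induced slow growth of budding yeast raise OD600. Assay medium was yeast nitrogen base with ammonium sulphate and -URA supplement, pH 6.0, with 2% galactose.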
# Shiga toxin inh – inhibitors of Shiga toxin in Vero cells | Vero cells, Shiga toxin protein synthesis inhibition reporter | hit rate 9.2% among 290,000 | inhibition, % at 38.7 µM; in the data active = inhibition mostly above about 28%, no sharp cut-off; inactive = mostly below about 43%; also: 0% is about no effect
# Pf growth 48h – inhibits P. falciparum growth in the first generation, 48 h | hit rate 5.9% among 310,000 | P. falciparum luciferase growth in erythrocytes, 48 h | Potency, µM (series often up to 28.7 µM), without a hit: top-dose activity change, negative = inhibition, usual class: inhibitors; also: potency is read from the fitted curve at half-maximal effect; % is scaled to controls: 0 for no effect and ±100 for the full control effect
#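 Read-out is firefly luciferase luminescence from an integrated reporter in P. falciparum, so falling signal marks reduced parasite growth. Infected erythrocytes were at 2% hematocrit and 0.1% parasitemia (final) in Albumax-supplemented RPMI 1640.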
# Cycloheximide cs – counter-screen for Shiga toxin inhibitors: cycloheximide protein synthesis inhibition; cell reporter, cycloheximide protein synthesis inhibition counterscreen; max response, %; hit rate 12% among 300,000; AID 2314; in the data active = max response mostly above about 13%, no sharp cut-off; inactive = mostly below about 14%; also: read at 38.3 µM for the half of the compounds with a filed dose; 0% is about no effect
# Numbers without * were called inactive; ? = inconclusive; / = no result given; + = active, no number; [ ] = another dose, or the depositor's remark. Unless noted, calls follow the shape of the dose curve; as a rule, active = well fitted curve in the direction sought with a large enough effect; inconclusive = small, poorly fitted or top-dose-only effect, or another doubt; inactive = no such curve, though single readings can be large; an effect the other way counts as inactive or inconclusive.
SMILES,Sm TGR block,Pf growth 96h,NS1 inh,Shiga toxin inh,Pf growth 48h,Cycloheximide cs
CCOc1ccc(CCNC(=O)c2nnc(Cc3ccc(Cl)cc3Cl)o2)cc1OCC,8%,/,/,/,/,/
Cc1ccccc1C(=O)NC1CCN(CC(=O)Nc2ccc(N(C)C)cc2)CC1,40µM*,9%,-6%,9,44%,-4
Cc1ccc(C(=O)NCCOC23CC4CC(CC(C4)C2)C3)cc1,4%,2.1µM*,-22%,59,2.9µM*,12
C/C(=N\O)c1cccc[n+]1Cc1ccccc1,/,/,-8%,/,/,/
Cc1cccc(NC(=O)CSc2nc3nc4c(cc3c(=O)n2-c2ccccc2)CCCC4)c1,-4%,2.9µM*,6%,-13,5.2µM*,-2
Cc1ccsc1/C=N/NC(=O)C1CC(=O)N(c2ccc(F)cc2)C1 (configuration not stated),-10%,4%,-5%,-5,7%,-1
CC1(CCc2ccccc2)NC(=O)N(CC(=O)Nc2ccccc2)C1=O (configuration not stated),16%,88%,?,36,30%,16*
Cc1cc(Cl)cc(Cl)c1OCCCCN(C)C,5%,8%,-5%,-17,?,47*
O=C(NC(=S)Nc1cc(Cl)ccc1O)c1cccc(Br)c1,-4%,3.3µM*,-70%,90*,?,42*
O=C(Nc1cccc(/C=C/c2ccccn2)c1)c1cc(Cl)ccn1,-5%,81%,-5%,43*,107%,29*
COc1ccc(C(=O)Nn2c(CC(C)C)nc3cc(Cl)ccc3c2=O)c(OC)c1,-17%,?,18%,-6,-7%,-1
Cc1ccnc(SCC(=O)Nc2sccc2C#N)n1,-12%,?,-4%,17,38%,12*
CCCCOc1ccc(CNC(=S)N/N=C/c2ccc(OC)c(OC)c2)cc1,-13%,4.7µM*,30%,24,/,18
COc1ccc(NC(=O)C2CC(=O)n3ncnc3N2)cc1 (configuration not stated),2%,?,2%,-8,40%,1
CN(CC(=O)Nc1ccc(F)cc1)C(=O)c1cccc(NS(=O)(=O)c2ccccc2)c1,-12%,?,/,/,-17%,/
CCn1ncc(Br)c1C(=O)Nc1cc(C)on1,6%,3%,19%,4,-2%,-2
CCCCNC(=O)c1onc(CSc2nc3ccccc3[nH]2)c1C(=O)NCCCC,6%,3.3µM*,19%,-2,1.5µM*,-1
CCCOC(=O)c1c(N)sc(C(=O)OCC)c1C,-11%,131%,-2%,+,74%,37*
COc1ccc(-n2cc(CNCCc3nc(C)cc(C)n3)c(-c3ccccc3Cl)n2)cc1,?,?,0%,8,12µM*,4
O=C(Oc1c(CN2CCOCC2)cc(Cl)c2cccnc12)c1ccccc1F,1%,2.1µM*,/,72,-13%,13
O=C(NCCC1=CCCCC1)c1ccc(CN2CCOCC2)cc1,-21%,91%,-8%,45*,345%,40*
Cc1ccc(S(=O)(=O)/C(C#N)=C/c2ccccc2OCc2ccccc2)cc1,-2%,?,6%,-6,2%,8
Cc1c(C(=O)NCCCN2CCOCC2)oc2c1C1(CCC2)SCCS1,25%,-3%,-9%,+,-12%,7
O=C1CCC(c2ccccc2)=NN1c1nc2ccccc2s1,/,/,-9%,/,/,/
Cc1ccc(-n2nc3c(=O)n(CC(=O)NCC(C)c4ccccc4)nc(C)c3c2C)cc1 (configuration not stated),-14%,/,/,/,/,/
SMILES,Sm TGR block,Pf growth 96h,NS1 inh,Shiga toxin inh,Pf growth 48h,Cycloheximide cs
CC1CCN(S(=O)(=O)c2ccc3c(ccc(=O)n3CC(=O)Nc3cccc(F)c3)c2)CC1,-1%,/,/,/,/,/
Cc1ccc(CSc2ncc(Cl)c(C(=O)NCCc3ccc(S(N)(=O)=O)cc3)n2)cc1,-8%,/,/,/,/,/
O=C(/C=C/c1ccc(Br)o1)NCc1ccccc1,/,19%,1%,17,1%,-1
CCN(CC)S(=O)(=O)c1ccc2oc(C(=O)Nc3ccc(Br)cc3F)c(C)c2c1,11%,/,/,/,/,/
COc1cc(C2CC(c3cccnc3)=NN2c2ccc(F)cc2)cc(OC)c1OC (configuration not stated),-8%,?,-40%,3,?,-1
O=C(c1cc(-c2cccs2)nn1-c1ccccc1)N1CCN(S(=O)(=O)c2ccccc2)CC1,6%,4.1µM*,/,/,10µM*,/
CCOC(=O)C1CCN(S(=O)(=O)c2ccc3c(c2)CCCN3C(C)=O)CC1,5%,/,-19%,-4,-8%,7
CCC(C)OC(=O)/C(C#N)=C\c1ccc(-c2cccc(C(F)(F)F)c2)o1 (configuration not stated),7%,/,/,/,/,/
Cc1c(C)c2ccc(OCC(=O)N3CC[C@@]4(O)CCCC[C@H]4C3)c(C)c2oc1=O,0%,?,1%,-4,-28%,-5
CCn1c2ccccc2c2cc(/C=N/NC(=O)c3ccccc3C)ccc21,4%,-5%,-11%,-4,?,5
c1ccc2c(c1)Cc1ccccc1O2,-8%,118%,/,/,10%,/
Cc1ccc(N2C(=O)[C@@H]3[C@H](C2=O)[C@H]2C=C(C(=O)c4ccccc4)C=CN2[C@@H]3C(=O)c2ccc(Cl)cc2)cc1,40µM*,?,?,9,?,0
COc1ccc(CNC(=O)c2cc(C3CC3)nc3c2cnn3C(C)C)cc1OC,-2%,?,/,/,-11%,/
CCn1c(C)c(C)c2cc(C(=O)NCc3cccc(C)c3)ccc21,3%,/,/,/,/,/
COCCCNC(=S)N/N=C/c1ccc2c(c1)OCO2,-23%,-2%,4%,2,87%,9
Cc1ccc2nc(-c3ccc(NC(=O)CCS(=O)(=O)c4ccccc4)cc3)sc2c1,5%,?,-6%,65*,10%,47*
N=c1c2ccccc2nnn1-c1cccc(C(F)(F)F)c1,-1%,?,-3%,20,13µM*,25
C/C(CC(=O)Nc1cccnc1)=N/NC(=O)COc1ccc(Cl)cc1Br,-33%,?,6%,4,?,1
CCN(CC)S(=O)(=O)c1ccc(N/N=C(\C)c2ccc(OC)cc2O)nc1,2%,?,-40%,10,13µM*,-1
O=C(Nc1ccc2c(c1)OCO2)c1ccc(Br)s1,-8%,8.3µM*,-9%[9.22 µM],45*,189%,35*
Cc1ccccc1C(=O)N1CCc2ccccc2C1,6%,-29%,-94%,43,-65%,19*
O=C(CSc1ncn[nH]1)NCCOc1ccccc1,-6%,-2%,5%,19,13%,2
